PubChem BioAssay (NCI)
This is part of a sample that, as a whole, favours compounds with a hit. Of some 83,000 tested, about 20% had one in any assay.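 Values shown are percent growth following 48 h exposure of cells in 96-well plates to a single concentration of compound; below 10 was considered active.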 A number with no mark means an inactive call. The source made the active and inactive calls.

These compounds were tested on MDA-MB-468 breast (assay: NCI-60 one-dose screen, 48 h (100 = growth as untreated, 0 = no growth, -100 = all killed)). Settings: 10 µM unless noted.

Structure (SMILES)	growth
CC(=O)OC[C@]12CC[C@@H](/C(C)=N/O)[C@@H]1[C@H]1CC[C@@H]3[C@@]4(C)CCCNC(C)(C)[C@@H]4CC[C@@]3(C)[C@]1(C)CC2	54.1%
Cc1cc2nc3c4cc(Cl)ccc4n(CC(=S)NCCN(C)C)c3nc2cc1C	-89.3% (active)
COc1cc2oc(-c3cccc(NC(=O)c4cc(N)ccc4Cl)c3)cc(=O)c2c(OC)c1OC	95.3%
COCCN(C(=O)c1ccc(F)cc1F)c1c(N)n(Cc2ccccc2)c(=O)[nH]c1=O	87.8%
